Each structure is given as a SMILES string. Records with an inconclusive call do not appear. Active and inactive are the calls of the source. How the source made its calls: active means hit-call score of the fitted dose curve at least 0.9, where 1 is the maximum; inconclusive means response in the unintended direction; inactive means score below 0.9.

Assay [1] is described as follows: ACEA_AR_agonist_AUC_viability: ACEA Biosciences xCELLigence Real-Time Cell Analysis on Androgen Receptor Agonism for Viability (AID 2283775).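 On AC50: viability read 80 hours after compound addition.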 In outline:
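22Rv1 cells; impedance growth kinetics; 8-pt 1:4 dilutions from 100 uM top final, ≤0.5% DMSO; n = 2; 80 h read; AUC viability, loss-of-signal vs DMSO.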

Assay [2] is described as follows: ACEA_AR_antagonist_AUC_viability: ACEA Biosciences xCELLigence Real-Time Cell Analysis on Androgen Receptor Antagonism for Viability (AID 2283776).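 Further: 22Rv1 human prostate cancer cells growing on impedance electrode plates; hits lower the growth signal relative to DMSO meaning cytotoxicity.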 In outline:
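Real-time electrical impedance tracks 22Rv1 proliferation after continuous compound exposure (top 100 uM final, 1:4 steps, 8 concentrations). The 80 h area-under-curve serves as the cytotoxicity readout relative to DMSO.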

Assay [3] can be described thus: ACEA_ER_AUC_viability: ACEA Biosciences xCELLigence Real-Time Cell Analysis on Estrogen Receptor Agonism for Viability (AID 2283782).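 Further: hit means loss of impedance signal meaning reduced cell growth or viability.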 In outline: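 Continuous-exposure impedance cell analysis uses T-47D cells in charcoal-stripped serum, eight 1:4 dilutions topping at 100 uM final, biological duplicate. Area under the growth curve at 80 h is fitted against DMSO baseline.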

Assay [4] in a line: STM_H9_NormalizedViability: Cytotoxicity Assessment at 120 hours in the Stemina devTOX quickPredict H9 human embryonic stem cell (hESC)-based Assay (AID 2283784). In outline: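 Viability endpoint: background-corrected CellTiter-Fluor RFU expressed relative to the 0.1% DMSO mean on each plate. Undifferentiated H9 cells were treated with daily re-dosing and media change, and loss of signal was fitted.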

Assay [5] deals with AR (gene 367) (UniProt P10275). Nature of the assay: ACEA_AR_antagonist_80hr: ACEA Biosciences xCELLigence Real-Time Cell Analysis on Androgen Receptor Antagonism for Proliferation (AID 2283787).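 Further: 22Rv1 human prostate cancer cells with growth followed by electrical impedance; hits lower the impedance growth signal relative to DMSO.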 In outline:
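Using 22Rv1 cells held in assay medium, we dosed compounds (100 uM maximum final, 1:4 serial, eight points, 0.5% DMSO at top) and recorded cell-electrode impedance; the 80 hr timepoint was analyzed against DMSO.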

The target in assay [6] is AR (gene 367) (UniProt P10275). The assay can be described thus: ACEA_AR_agonist_80hr: ACEA Biosciences xCELLigence Real-Time Cell Analysis on Androgen Receptor Agonism for Proliferation (AID 2283783).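 Further: hits increase impedance growth signal above DMSO baseline.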 In outline:
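Real-time cell-growth kinetics were recorded by electrode impedance in 22Rv1 cells exposed to test chemicals up to 100 uM final; the 80 h timepoint served as the readout, fitted upward relative to DMSO controls, in biological duplicate.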

Sequence of AR (gene 367) (P10275 whole entry, looked up): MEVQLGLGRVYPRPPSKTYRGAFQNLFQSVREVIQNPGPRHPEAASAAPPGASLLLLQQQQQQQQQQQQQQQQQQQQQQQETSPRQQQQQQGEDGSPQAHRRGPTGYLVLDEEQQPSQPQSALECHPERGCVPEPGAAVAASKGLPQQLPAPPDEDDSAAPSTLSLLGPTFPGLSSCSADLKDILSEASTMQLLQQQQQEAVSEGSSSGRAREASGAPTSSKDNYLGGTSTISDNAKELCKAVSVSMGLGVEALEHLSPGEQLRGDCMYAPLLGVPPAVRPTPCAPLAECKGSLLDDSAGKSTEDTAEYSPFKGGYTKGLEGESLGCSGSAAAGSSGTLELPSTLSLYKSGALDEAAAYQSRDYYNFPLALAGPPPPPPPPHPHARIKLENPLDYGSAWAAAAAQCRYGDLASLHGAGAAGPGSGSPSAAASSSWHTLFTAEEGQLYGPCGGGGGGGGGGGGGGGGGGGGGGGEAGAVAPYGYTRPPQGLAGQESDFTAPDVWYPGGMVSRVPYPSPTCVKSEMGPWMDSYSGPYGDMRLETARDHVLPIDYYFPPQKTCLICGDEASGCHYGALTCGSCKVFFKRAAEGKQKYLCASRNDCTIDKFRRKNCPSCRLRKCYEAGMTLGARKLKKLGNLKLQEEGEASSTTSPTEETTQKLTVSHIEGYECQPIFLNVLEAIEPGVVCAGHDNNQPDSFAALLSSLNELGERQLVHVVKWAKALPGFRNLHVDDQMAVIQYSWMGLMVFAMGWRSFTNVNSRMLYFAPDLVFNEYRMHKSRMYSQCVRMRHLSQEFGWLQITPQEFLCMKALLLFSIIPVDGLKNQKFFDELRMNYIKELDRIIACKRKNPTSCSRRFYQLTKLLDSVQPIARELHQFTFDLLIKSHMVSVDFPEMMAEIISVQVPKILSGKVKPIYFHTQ

With `CCC(C)Nc1c([N+](=O)[O-])cc(C(C)(C)C)cc1[N+](=O)[O-]` (configuration not stated), the call in assay [1], in assay [3] and in assay [4] was inactive. Also, the concentration at half-maximal activity (AC50) in assay [2] is 36.6 µM (active).
On to `Cc1[nH]c(=O)n(C(C)(C)C)c(=O)c1Cl`, for which the result (in assay [1]; in assay [2]; in assay [3]; in assay [4]; with AR (gene 367) [5]) was inactive.
Consider `O=[N+]([O-])/N=C1\NCCN1Cc1ccc(Cl)nc1`, for which the call (in assay [1]; in assay [2]; with AR (gene 367) [5]) was inactive.
For `COP(=S)(OC)Oc1ccc([N+](=O)[O-])cc1`, the result in assay [2] and in assay [3] was inactive.
As for `C[C@H]1[C@H](c2ccc(Cl)cc2)SC(=O)N1C(=O)NC1CCCCC1`, the concentration at half-maximal activity (AC50) in assay [1] is 73 µM (active); in assay [2], 12.4 µM (active); in assay [3], 79.9 µM (active); with AR (gene 367) [5] it was 19.1 µM (active). Further, the compound was called inactive in the assay with AR (gene 367) [6].
Consider `CC1(c2ccc(Oc3ccccc3)cc2)OC(=O)N(Nc2ccccc2)C1=O` (configuration not stated), for which the half-maximal activity concentration (AC50) was 1.01 µM (active) in assay [1], 0.883 µM (active) in assay [2], 45.8 µM (active) in assay [3] and 3.35 µM (active) in assay [4].
As to `CNC(=O)/C=C(\C)OP(=O)(OC)OC`, the outcome in assay [2] was inactive.
Take `CCC(C)(C)C(=O)OC1=C(c2ccc(Cl)cc2Cl)C(=O)OC12CCCCC2`: the AC50 was 81.9 µM (active) in assay [1] and 12.3 µM (active) in assay [3]. The outcome (in assay [2]; with AR (gene 367) [5]) was inactive.
`O=[N+]([O-])c1c(Cl)c(Cl)c(Cl)c(Cl)c1Cl`: the AC50 in assay [1] is 58.6 µM (active); in assay [2] it was 50 µM (active); in assay [3], 72.3 µM (active); with AR (gene 367) [5] it was 74.6 µM (active). For the same compound, the call with AR (gene 367) [6] was inactive.
Consider `CNC(=O)CSP(=S)(OC)OC`, for which the outcome in assay [2] was inactive.
With `CNC(=O)Oc1ccccc1OC(C)C`, the result in assay [2] and in assay [3] was inactive.
`CCOC1Oc2ccc(OS(C)(=O)=O)cc2C1(C)C` (configuration not stated): the AC50 was 25.7 µM (active) in assay [1], 25.6 µM (active) in assay [2], 78.7 µM (active) in assay [4] and 50 µM (active) with AR (gene 367) [5].
Turning to `O=C(NC(=O)c1c(F)cccc1F)Nc1ccc(OC(F)(F)C(F)OC(F)(F)F)c(Cl)c1` (configuration not stated), the compound was called inactive in assay [1], in assay [2] and in assay [4].
Take `OCCOc1ccccc1`: the call in assay [2] and in assay [3] was inactive.
Take `COP(=O)(OC)OC=C(Cl)Cl`: in assay [2], the result was inactive.
As for `N#Cc1c(Cl)c(Cl)c(Cl)c(C#N)c1Cl`, the values for the AC50 in assay [2] and in assay [3] were 3.7 µM (active) and 1.54 µM (active), respectively.
On to `Clc1ccccc1-c1nnc(-c2ccccc2Cl)nn1`, for which, in assay [3], the compound was called inactive.
For `CC(C)(C)C(O)C(Oc1ccc(Cl)cc1)n1cncn1` (configuration not stated), the result in assay [1], in assay [3] and in assay [4] was inactive. Besides, the AC50 in assay [2] was 39.9 µM (active).
Consider `CCC(C)(NC(=O)c1cc(Cl)c(C)c(Cl)c1)C(=O)CCl` (configuration not stated), for which the AC50 in assay [1] was 26.5 µM (active); in assay [2], 22 µM (active); in assay [3], 9.16 µM (active); in assay [4] it was 25.8 µM (active).

The record behind these values is PubChem BioAssay (EPA / NIEHS).
